Assay results from PubChem BioAssay AID652180 (National Center for Advancing Translational Sciences (NCATS), 2013).
Results filed as inconclusive are left out. Active and inactive are the calls of the source. The call rests on the fitted dose curve; in most records, active means well fitted inhibition curve with a large enough effect; inconclusive means small, poorly fitted or top-dose-only effect; inactive means no such curve, though single readings can be large or run the other way.

Assay: qHTS Assay for Lipid Storage Modulators: 3T3L1 Assay against Probe and Analogs
Settings: 3T3-L1 lipid droplets, BODIPY imaging, oleic acid, 18-24 h; series mostly up to 46.1 µM; activity change, negative = decreased lipid storage: at the top concentration
Source text: Storing lipids as a reservoir for energy or the anabolism of elementary metabolites is a common feature of probably all cells and is conserved from bacteria to humans. The universal cellular lipid storage organelle is the so-called lipid storage droplet (LD). Although ubiquitous, LDs share a simple structure composed of a hydrophobic core that harbors the storage lipids, which is shielded by a droplet-specific phospholipid monolayer to which proteins are attached. The current model of LD biogenesis involves an incorporation of the lipid core into the membrane leaflets of the endoplasmic reticulum (ER) followed by a subsequent budding-like maturation of a LD, which ultimately pinches off. Once released, LD volume can increase by localized lipogenesis or fusion of existing droplets. Storage lipids are re-mobilized enzymatically by lipase activity. Lipase regulation in the adipocyte is heavily studied and involves multiple components including catecholamine signaling, the LD-associated proteins Perilipin and comparative gene identification-58 (CGI-58) and at least two lipases named hormone sensitive lipase (HSL) and adipocyte triglyceride lipase (ATGL). LD regulation outside of the adipocyte is poorly understood and only few components are known. However, there is an urgent need to learn more about ectopic fat depots as mislocalized storage of lipids, for example in the liver or muscle, is an eminent health problem associated with insulin resistance or the metabolic syndrome. We developed a laser-scanning cytometer assay to enable 1,536-well screening and combined the results of the small molecules screen with an RNAi database based on lipid storage. In this assay we tested analogs of the probe against a mammalian cell line (3T3L1), to see if these small molecules could disrupt lipid storage. NIH Molecular Libraries Probe Production Centers Network [MLPCN] NIH Chemical Genomics Center [NCGC] MLPCN Grant: MH085686 Assay Submitter (PI): Mathias Beller, Max-Planck-Institut fur Biophysikalische Chemie
3T3L1 cells were obtained from ATCC (CL-173). 4 uL of cells at 1.25 X 105 cell/mL were dispensed into 1536 well Poly-D-Lysine coated black with clear bottom imaging plates (Corning, #7356) to obtain 500 cells/well, and cultured at 37 °C, 95% humidity, and 5% CO2 overnight. The culture medium used was OPTI-MEM containing 5% fetal bovine serum (FBS). Triacsin C (Sigma-Aldrich T-4540), an inhibitor of long-chain fatty acyl CoA synthetase that blocks synthesis of triglycerides, was used as a positive control for lipid under-storage. A total of 23 nL of compounds dissolved in DMSO at different concentrations were transferred to the assay plates using a Kalypsys 1536-pin tool, the final DMSO concentration was 0.46%. One microliter of oleic acid at 400 uM (Calbiochem, #4954) was added to induce lipid droplet formation in the cells, and the plates were lidded. After 18-24 hours of incubation at 37 °C, 95% humidity, and 5% CO2, cells were fixed (8 % paraformaldehyde in PBS, 30 min, room temperature), washed three times with PBS, then stained for lipid droplet and nucleus using 4uL of PBS solution containing BODIPY lipid dye 493/503 (1:2000 dilution, Life Technologies, #3922) and Hoechst 33342 (1:1000, Life Technologies, #H3570) with Washer dispenser EL406(Biotek). Images were acquired using InCell 2000 (GE). Number of cells, number of lipids and sizes of lipids were analysis using GE Investigator software.

Activity change, negative = decreased lipid storage, inactive:
O=C(NC1CCCc2c1cnn2-c1ccc(F)cc1F)c1ccn[nH]1 (centres undefined) -26.1%
CCOC(=O)C1CCN(C(=O)C(C)(C)NC(=O)Nc2ccc3sccc3c2)CC1 -36.1%
O=C(N[C@H]1CCCc2c1cnn2-c1ccc(F)cc1F)c1ccccn1 98.8%
CCOc1ccc(CCNC(C)=O)cc1OCC -8.63%
O=C(NC1CCCc2c1cnn2-c1ccc(F)cc1F)c1ccc(C(=O)c2ccccc2)cc1 (centres undefined) 36.4%
O=C(NC1CCCc2c1cnn2-c1ccc(O)cc1)c1ccccn1 (centres undefined) -19.4%
CCOC(=O)C1CCN(C(=O)C(C)(C)NC(=O)Nc2ccc(OC)c(Cl)c2)CC1 -43.9%
Cc1cn(-c2cc(NC(=O)c3ccc(C)c(Nc4nccc(-c5cccnc5)n4)c3)cc(C(F)(F)F)c2)cn1 -41.8%
Cc1ccc(NC(=O)c2ccc(CN3CCN(C)CC3)cc2)cc1Nc1nc(-c2cccnc2)cs1 55.2%
O=C(Cc1ccccc1)NC1CCCc2c1cnn2-c1ccc(F)cc1F (centres undefined) -11.1%
CC1=C(C(=O)NC2CCCc3c2cnn3-c2ccc(F)cc2F)OCCO1 (centres undefined) 29.3%
CCOC(=O)C1CCN(C(=O)C(C)(C)NC(=O)Nc2cccc(C(=O)OC)c2)CC1 -25.1%
O=C(NCCc1ccc2c(c1)OCO2)c1cc2sccc2n1Cc1ccccc1 -41.2%
CCOC(=O)C1CCN(C(=O)C(C)(C)NC(=O)Nc2ccc(CN3CCOCC3)cc2)CC1 16.8%
CC(C)(NC(=O)Nc1ccccc1Cl)C(=O)N1CCC(C(=O)O)CC1 -34.4%
CCOc1ccc(CCNC(=O)c2ccc(N3N=C(C)CC3=O)cc2)cc1OCC -22.6%
O=C(NC1CCCc2c1cnn2-c1ccc(F)cc1F)c1ccsc1 (centres undefined) 55.2%
CC(C)(C)OC(=O)NCCOCCOCCOCCn1ncc2c1CCCC2NC(=O)c1ccccn1 (centres undefined) -33.2%
CC(C)(C)OC(=O)NCCOCCOCCOc1ccc(-n2ncc3c2CCCC3NC(=O)c2ccccn2)cc1 (centres undefined) 44.9%
CN(C)CC(=O)NC1CCCc2c1cnn2-c1ccc(F)cc1F (centres undefined) -13.8%

Potency, active:
CCOc1ccc(CCNC(=O)c2cc3sccc3[nH]2)cc1OCC 4690 nM
CCOc1cc(CCNC(=O)c2cc3sccc3n2Cc2ccccc2)cc(F)c1OCC 52.6 nM
CCOc1ccc(CCNC(=O)c2cc3sccc3n2Cc2ccccn2)cc1OCC 23.5 nM
O=C(O)c1cccc(-c2noc(-c3ccccc3F)n2)c1 2640 nM
CCOc1cc(F)c(CCNC(=O)c2cc3sccc3n2Cc2ccccc2)cc1OCC 14.8 nM
CCOc1ccc(CCNC(=O)c2cc3sccc3n2C(C)C)cc1OCC 29.6 nM
CCOc1ccc(CCNC(=O)c2cc3sccc3n2CCN2CCN(C)CC2)cc1OCC 1320 nM
COc1cc(C)c(Sc2cnc(NC(=O)c3ccc(CNC(C)C(C)(C)C)cc3)s2)cc1C(=O)N1CCN(C(C)=O)CC1 (centres undefined) 3320 nM

Potency, inactive:
O=C(NC1CCCc2c1cnn2-c1ccc(F)cc1F)c1cccs1 (centres undefined)
